Drawing on PubChem BioAssay (NCI), this text covers growth for 29 compounds.

Structures are written as SMILES. Compounds without any hit were thinned out: in the full panel of roughly 83,000, 20% have a hit.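 Note: values are percent growth. 100 is the growth of untreated cells, values between 100 and 0 indicate rising inhibition; between -100 and 0 indicates cell death.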 Values without a mark were called inactive. Active and inactive are the calls of the source. How the source made its calls: active means growth percent below 10; inactive means the rest.

Holding throughout (test): NCI-60 one-dose screen, 48 h (100 = growth as untreated, 0 = no growth, -100 = all killed)
Details in all cases: 10 µM unless noted

In assay [1] the test system is DU-145 prostate.
Assay [2] relates to K-562 leukemia.
Assay [3] concerns MALME-3M melanoma.
In assay [4] the test system is MDA-MB-231 breast.
The test system of assay [5] is RXF 393 renal.
Assay [6] concerns SF-268 CNS.
For assay [7], the system named is SF-295 CNS.
For assay [8], the system named is UACC-257 melanoma.
The subject of assay [9] is M14 melanoma.

Consider `CN(C)c1ccc(C2Nc3ccccc3-n3cccc32)cc1` (stereo unspecified), for which the growth is 114% in [1]; 121% in assay [2]; 99.6% in assay [3]; 96.5% in assay [4]; 98.5% in [5]; 103% in assay [6]. The growth in [7] is 102%; in assay [8], 111%; in [9], 99.1%.

On to `CCOC(=O)/C=C/c1ccc(C(=O)OCC)[nH]1`, for which the growth in [1] was 73.4%; in assay [2] it was 19.4%; in assay [3] it was 73.1%; in [4], 58.8%; in assay [5], 87.3%; in assay [6], 69.2%. Moreover, the growth in [7] was 63%; in [8], 68.1%; in assay [9], 47.6%.

For `C/C(=C(/c1ccc(O)cc1)c1ccc(OCCN2CCCC2)cc1)c1ccccc1`, the growth was 78.8% in [1]; 2.35% (active) in [2]; 8.05% (active) in assay [3]; 49.6% in assay [4]; 42.4% in assay [5]; 63.8% in assay [6]. The values for the growth in assay [7], in [8] and in assay [9] were 44.3%, -29.5% (active) and -53.7% (active), respectively.

`CCCCCCCCCCCCCCCCCCSC1=CC(=O)C(OC)=C(OC)C1=O`: the growth is 113% in assay [1]; 82.2% in [2]; 112% in [3]; 93.5% in assay [4]; 97.7% in assay [5]; 110% in assay [6]. The growth in assay [7] is 97.9%; in assay [8], 90.8%; in assay [9], 74.6%.

For the compound `COc1cc(OC)c(/C=C/S(=O)(=O)Cc2cnc(OC)c(N)c2)c(OC)c1`, the growth in assay [1] was 1.99% (active); in [2], 9.4% (active); in assay [3], 67.3%; in [4], 11.9%; in assay [5] it was 45.5%; in [6] it was 38%. Moreover, the figures for the growth in assay [7], in assay [8] and in [9] were 2.57% (active), 62.4% and 10.1%, respectively.

Take `Oc1cc(O)c2c(=S)cc(-c3ccc(Cl)cc3)oc2c1`: the growth in [1] is 36.9%; in [2], 28.2%; in assay [3], 22.7%; in assay [4] it was 21.6%; in [5] it was 64.6%; in assay [6] it was 36.8%. Moreover, the values for the growth in [7], in assay [8] and in assay [9] were 91.4%, 32.9% and 31.4%, respectively.

As to `Oc1ccc2c(=S)cc(-c3ccc(Br)cc3)oc2c1O`, the growth is 25.5% in [1]; 20.7% in assay [2]; 38.3% in assay [3]; 3.73% (active) in assay [4]; 33.4% in assay [5]; 9.4% (active) in [6]. Moreover, the growth in [7] is 100%; in assay [8], 67.5%; in assay [9] it was 12.3%.

Regarding `O=C1CC(c2nc3ccccc3s2)CN1C1CCCCC1` (stereo unspecified), the growth in assay [1] was 104%; in assay [2], 96.7%; in assay [3], 90.8%; in assay [4], 86.8%; in assay [5] it was 107%; in assay [6], 99.1%. Also, the growth was 92.9% in assay [7], 98.6% in [8] and 99.1% in assay [9].

For `C=C1CCC2C3(C)COC(c4ccc(SC)cc4)OC3CCC2(C)C1C/C=C1/C(=O)OCC1O` (stereo unspecified), the growth in assay [1] is 88.1%; in assay [2], 20.1%; in assay [3], 100%; in [4], 87.9%; in assay [5], 42.6%; in assay [6] it was 88.7%. In addition, the results for the growth in assay [7], in [8] and in assay [9] were 81.9%, 91.5% and 69.3%, respectively.

With `CCn1cc2c(cc1=O)-c1nc3ccccc3c3ccnc(c13)C2=O`, the growth in assay [1] was 36.6%; in assay [2], 50.6%; in assay [3] it was 90.1%; in [4], 75.1%; in assay [5], 63.5%; in assay [6] it was 54.3%. Further, the growth in [7] is 29.9%; in assay [8] it was 74.2%; in [9], 28.9%.

On to `O=C(CCCCN1CCOCC1)Nc1ccc(Cn2nnc3c2C(=O)c2nnn(Cc4ccc(NC(=O)CCCCN5CCOCC5)cc4)c2C3=O)cc1`, for which the growth is -88.6% (active) in assay [1]; 6.24% (active) in [2]; -86% (active) in assay [3]; -1.55% (active) in [4]; -67.4% (active) in [5]; -35.5% (active) in assay [6]. Moreover, the growth was -87.7% (active) in assay [7], -77.2% (active) in assay [8] and -90.3% (active) in assay [9].

For `COc1ccc(CNc2nccnn2)cc1`, the growth in assay [1] was 112%; in [2] it was 96.2%; in assay [3], 100%; in assay [4], 106%; in assay [5], 88.1%; in [6] it was 103%. The growth was 101% in [7], 107% in [8] and 96% in [9].

`C[C@@H]1CCC2=C(CCC[C@]2(C)C(=O)O)[C@@]1(C)CCc1ccoc1`: the growth in assay [1] is 108%; in [2], 116%; in assay [3], 110%; in assay [4] it was 90%; in [5] it was 105%; in assay [6] it was 95.1%. Besides, the growth is 102% in [7], 82.9% in [8] and 103% in [9].

Take `CS(=O)(CCCCN=C=S)=NC(=O)c1c(F)c(F)c(F)c(F)c1F` (stereo unspecified): the growth in [1] is 91.1%; in [2] it was 60.8%; in assay [3], 58.7%; in [4] it was 91.8%; in assay [5], 94.2%; in assay [6], 101%. Moreover, the results for the growth in assay [7], in assay [8] and in [9] were 97.8%, 83.5% and 98.4%, respectively.

For `c1ccc2sc(SCCCn3ccnc3)nc2c1`, the growth was 101% in assay [1]; 103% in assay [2]; 96.1% in [3]; 89.6% in assay [4]; 95.2% in [5]; 98.4% in assay [6]. In addition, the results for the growth in assay [7], in [8] and in assay [9] were 97.4%, 87.3% and 102%, respectively.

With `CC1=C(NCCN2CCCC2)C(=O)c2c(OCc3ccc(C(F)(F)F)cc3)cccc2C1=O`, the growth in assay [1] was 92.1%; in assay [2] it was -14.8% (active); in assay [3], 104%; in [4] it was 81.4%; in assay [5], 88.5%; in [6], 77.1%. Further, the growth is 76.7% in [7], 65.1% in assay [8] and -82.2% (active) in assay [9].

Consider `COc1cc(C(=O)/C=C/c2c(C)n([O-])c3ccc(C)cc3[n+]2=O)cc(OC)c1OC`, for which the growth is 49.3% in [1]; 0.289% (active) in assay [2]; 83.8% in assay [3]; 85% in [4]; -32.4% (active) in assay [5]; 59% in assay [6]. Besides, the results for the growth in assay [7], in [8] and in [9] were 110%, 47.7% and 60.1%, respectively.

In the case of `CCN(CC)CCCCNc1ccc(NCCCCN(CC)CC)c2c1C(=O)c1ccccc1C2=O`, the growth in assay [1] was 94.1%; in assay [2], 1.87% (active); in assay [3] it was 132%; in assay [4], 80.5%; in assay [5] it was 74.9%; in assay [6] it was 101%. Further, the growth in [7] was 110%; in assay [8] it was 97.9%; in [9] it was -36.6% (active).

`COc1c(C2CC(=O)Nc3c2cnn3Cc2ccco2)cc2c(c1OC)OCO2` (stereo unspecified): the growth is 5.85% (active) in [1]; 5.69% (active) in [2]; 55.7% in assay [3]; 16% in assay [4]; -30% (active) in [5]; 34.1% in assay [6]. Besides, the growth is -20.6% (active) in [7], 68.4% in assay [8] and 9.85% (active) in [9].

For `O=C(Nc1ccc(Nc2cc(Nc3ccccc3)ncn2)cc1)Nc1cc(C(F)(F)F)ccc1F`, the growth was 65.7% in [1]; 56.1% in assay [2]; 85.9% in assay [3]; 56.9% in assay [4]; 61.2% in assay [5]; 94.6% in assay [6]. Also, the growth in assay [7] is 84.2%; in assay [8], 73.6%; in assay [9], 57.4%.

For `CC(=O)C1=C(O)C=C2Oc3c(C(=O)/C=C/c4ccccc4)c(O)c(C)c(O)c3[C@]2(C)C1=O`, the growth in assay [1] is 57%; in assay [2], 24.9%; in assay [3], 74.2%; in [4], 61.2%; in assay [5], 62.9%; in assay [6] it was 35.2%. In addition, the values for the growth in assay [7], in [8] and in assay [9] were 19.5%, 44.5% and 36.1%, respectively.

`C=C1CCC2C3(C)COC(c4ccc(OC)cc4Br)OC3CCC2(C)C1/C=C/C1=CCOC1=O` (stereo unspecified): the growth in assay [1] was 86.6%; in assay [2], 31.1%; in assay [3] it was 93.9%; in [4], 78.7%; in [5], 90%; in assay [6], 89%. Moreover, the figures for the growth in assay [7], in assay [8] and in assay [9] were 60.6%, 58.3% and 87.3%, respectively.

Turning to `COc1ccc(-c2cc(=O)[nH]c3c(OC)c4ccccc4c(OC)c23)cc1`, the growth is 2.29% (active) in [1]; 8.05% (active) in assay [2]; 51.3% in [3]; 35.6% in assay [4]; 9.4% (active) in [5]; 34.8% in assay [6]. For the same compound, the growth in assay [7] is 8.09% (active); in [8], 73.8%; in [9], 1.54% (active).

Turning to `CCN(C(=O)CN1CCN(c2cc3c(cc2F)c(=O)c(C(=O)O)cn3CC)CC1)c1nc(-c2ccccc2)cs1`, the growth was 23.3% in [1]; 12.3% in assay [2]; -5.46% (active) in [3]; 6.19% (active) in assay [4]; 4.13% (active) in assay [5]; 22.7% in assay [6]. The growth is -17.5% (active) in [7], -9.83% (active) in [8] and 18.3% in assay [9].

Take `CC/C(=C(\c1ccc(O)cc1)c1ccc(OCCN(C)CCN(C)C(=O)CCCCC(=O)c2c(C)[nH]c(/C=C3\N=C(c4ccc[nH]4)C=C3OC)c2C)cc1)c1ccccc1`: the growth is 65.8% in assay [1]; 42.9% in [2]; 116% in assay [3]; 35.1% in [4]; 83% in assay [5]; 75.9% in assay [6]. Also, the figures for the growth in assay [7], in [8] and in assay [9] were 89.2%, 99.8% and 39.7%, respectively.

On to `COc1ccc2nc3cc(Cl)ccc3c(N3CCN(c4ccnc(N5CCN(C)CC5)n4)CC3)c2c1`, for which the growth is 3.84% (active) in assay [1]; -36.1% (active) in assay [2]; 83.8% in [3]; 28.3% in [4]; 10.5% in assay [5]; 52.8% in [6]. Besides, the growth in assay [7] was 93.9%; in assay [8] it was 90.7%; in [9], 58.5%.

For `COc1ccc(C(=O)c2sc3nc(-c4ccccc4OC)ccc3c2N)cc1OC`, the growth is 70.1% in [1]; 25.1% in assay [2]; 90.6% in [3]; 64% in assay [4]; 55.8% in assay [5]; 64.7% in assay [6]. Also, the growth is 47.9% in assay [7], 86.6% in assay [8] and 50% in assay [9].

Regarding `Nc1nc2c(c3ncccc13)C(c1ccc(Cl)c(Cl)c1)Cc1ncccc1-2` (stereo unspecified), the growth in assay [1] is 35.5%; in assay [2], 11%; in assay [3], 47.1%; in assay [4], 28.9%; in assay [5] it was -25.4% (active); in [6] it was 44.8%. Moreover, the growth is 1.19% (active) in [7], 35.4% in [8] and 20% in assay [9].

As to `COc1ccc(C(=O)c2sc3nc4c(c(C(F)(F)F)c3c2N)CN(C(C)=O)CC4)cc1OC`, the growth in assay [1] is 104%; in assay [2] it was 78.2%; in assay [3], 88%; in assay [4], 63.8%; in assay [5] it was 74.7%; in assay [6], 85%. The growth in [7] was 86.2%; in assay [8], 99.2%; in assay [9], 100%.
